# Inconclusive results are not listed. A call without a number means that no potency is given here. Active and inactive are the calls of the source. The call rests on the fitted dose curve; in most records, active means well fitted inhibition curve with a large enough effect; inconclusive means small, poorly fitted or top-dose-only effect; inactive means flat fitted curve, though single readings scatter. Numbered stars: 1 amine (or outer) side, 2 acyl side, 3 side chain; on linkers, the order of the positions; unused ones are H or OH. Bridge positions count the residues as written; N and C are the ends. Square brackets hold non-standard residues; d marks the D form. Peptide text beside a SMILES is read from it. I, II: the chains in the order shown. Actinocin(9to1) = Cc1c2oc3c(C)ccc(C(=O)[*:1])c3nc-2c(C(=O)[*:2])c(N)c1=O; NMeV = CN[C@H](C(=O)O)C(C)C; Sar = CNCC(=O)O
# Target: Luciferin 4-monooxygenase (Photinus pyralis) (UniProt P08659)
# Assay: Biochemical firefly luciferase enzyme assay for NPC (AID 624030); further: nearly all actives have a fitted effect of over 70% in size
# Conditions: purified P. pyralis luciferase, luminescence, 5 min; series mostly up to 58.6 µM
# Source text: Charcot-Marie-Tooth-Association [CMTA] National Center for Advancing Translational Sciences [NCATS] Charcot-Marie-Tooth (CMT) disease was first characterized by Jean-Martin Charcot and Pierre Marie in France and, independently, by Howard Henry Tooth in England in 1886. CMT is one of the most common inherited neurological diseases, affecting approximately 1 in 2,500 Americans. […] The most prevalent type of CMT is known as CMT1A and caused by a duplication of the PMP22 gene which leads to over-expression of this protein. PMP22 is a glycosylated intrinsic membrane protein accounting for 2-5% of the myelin protein content, and its over-expression results in demyelination and subsequently axonal loss. A pair of cellular transcription-based assays was developed in the S16 rat Schwann cell lines (Hai, M., et al., 2002) stably transfected with orthogonal reporters - firefly luciferase (Fluc) and beta-lactamase (beta-Lac) - whose expression is driven by an intronic regulatory element of the PMP22 gene (Jones, E.A., et al., 2011) to recapitulate endogenous expression of PMP22. A comprehensive library of approved drugs, the NCGC Pharmaceutical Collection (Huang, R., et al., 2011), was screened in the cross-validating platform of the orthogonal reporter assays to identify drug modulators inhibitory towards PMP22 expression. A set of counter-screens was devised to address non-specific activity of the library. An ATP-dependent CellTiter-Glo assay (developed by Promega Corp) was utilized to control cell viability. In addition, biochemical Fluc enzyme assay was performed to assess direct inhibition of the Fluc enzymatic activity. References Hai, M., Muja, N., DeVries, G.H., Quarles, R.H. and Patel, P.I. Comparative analysis of Schwann cell lines as model systems for myelin gene transcription studies. J Neurosci Res, 2002. 69(4): pp 497-508 Huang, R., Southall, N., Wang, Y., Yasgar A., Shinn P., Jadhav, A. , Nguyen, D.-T. and Austin, C.P., The NCGC pharmaceutical collection: a comprehensive resource of clinically approved drugs enabling repurposing and chemical genomics. Sci Transl Med, 2011. 3(80): p. 80ps16.
# Compounds were transferred to the plates in 23nl, and one microliter/well luciferase enzyme-buffer solution (10 nM P. pyralis luciferase and 50 mM Tris Acetate final concentrations) was dispensed yielding a final reaction volume of […]. Luciferase luminescence was measured by a ViewLux plate reader within 5 minutes of enzyme-buffer addition. The % activity was determined by normalizing to the average readings of PTC124 (a positive control) relative to DMSO (0% Activity). The concentration-effect curves were then classified based on curve quality (r2), response magnitude and degree of measured activity.
# Chain of Luciferin 4-monooxygenase (Photinus pyralis) (P08659 whole entry, looked up): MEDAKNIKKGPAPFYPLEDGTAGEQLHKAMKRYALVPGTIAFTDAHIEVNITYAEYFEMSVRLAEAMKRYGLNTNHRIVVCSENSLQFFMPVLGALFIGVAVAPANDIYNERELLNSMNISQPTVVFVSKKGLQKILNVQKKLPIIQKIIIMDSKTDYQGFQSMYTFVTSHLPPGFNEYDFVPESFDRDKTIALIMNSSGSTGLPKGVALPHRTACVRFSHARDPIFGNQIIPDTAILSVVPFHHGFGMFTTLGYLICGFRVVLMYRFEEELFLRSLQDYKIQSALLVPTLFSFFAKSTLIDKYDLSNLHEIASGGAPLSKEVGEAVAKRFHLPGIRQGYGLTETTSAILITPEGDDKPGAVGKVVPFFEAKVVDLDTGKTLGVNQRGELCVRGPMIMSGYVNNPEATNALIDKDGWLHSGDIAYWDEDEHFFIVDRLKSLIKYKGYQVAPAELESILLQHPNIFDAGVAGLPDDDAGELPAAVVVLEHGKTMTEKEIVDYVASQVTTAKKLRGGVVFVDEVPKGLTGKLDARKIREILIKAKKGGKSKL
row,Structure (SMILES),Potency
1,CCN1CCC[C@H]1CNC(=O)c1c(OC)ccc(Br)c1OC,inactive
2,CCOc1ccc2nc3cc(N)ccc3c(N)c2c1,inactive
3,C[C@H]1[C@H](NC(=O)/C(=N/OC(C)(C)C(=O)O)c2csc(N)n2)C(=O)N1S(=O)(=O)O (stereo in doubt),inactive
4,COc1cc2c(cc1OC)C(=O)C(CC1CCN(Cc3ccccc3)CC1)C2 (stereo not given),inactive
5,CC[N+](CC)(CCNC(=O)C(=O)NCC[N+](CC)(CC)Cc1ccccc1Cl)Cc1ccccc1Cl,inactive
6,CN=C(NC#N)NCCSCc1csc(N=C(N)N)n1,inactive
7,NCCCC[C@H](N[C@@H](CCc1ccccc1)C(=O)O)C(=O)N1CCC[C@H]1C(=O)O,inactive
8,CCCCS(=O)(=O)N[C@@H](Cc1ccc(OCCCCC2CCNCC2)cc1)C(=O)O,inactive
9,Cc1onc(-c2c(Cl)cccc2Cl)c1C(=O)N[C@@H]1C(=O)N2[C@@H]1SC(C)(C)[C@@H]2C(=O)O,inactive
10,CC(=O)Oc1ccc(C(=C2CCCCC2)c2ccc(OC(C)=O)cc2)cc1,inactive
11,COc1ccc(CCN2CCC(Nc3nc4ccccc4n3Cc3ccc(F)cc3)CC2)cc1,inactive
12,COC(=O)[C@@H]1CC2=CC(=O)CC[C@]2(C)[C@@]23O[C@@H]2C[C@@]2(C)[C@@H](CC[C@@]24CCC(=O)O4)[C@H]13,inactive
13,Cc1c(C(N)=O)cc([N+](=O)[O-])cc1[N+](=O)[O-],inactive
14,CCN1CCN(c2cc3c(cc2F)c(=O)c(C(=O)O)cn3C2CC2)CC1,inactive
15,COc1c2occc2c(OC)c2c(=O)cc(C)oc12,inactive
16,CCCCCCCCCCCCCCCCOP(=O)([O-])OCC[N+](C)(C)C,inactive
17,CCCCOc1ccc(OCCCN2CCOCC2)cc1,inactive
18,Cc1cc(O)c(C(C)C)cc1Cl,inactive
19,CCCCCC=CCC=CCCCCCCCC(=O)OCC,inactive
20,CN1C2CCC1CC(OC(=O)c1c[nH]c3ccccc13)C2 (stereo not given),inactive

row,Structure (SMILES),Potency
1,CCOC(=O)COc1ccc2c(C)c(CCN(CC)CC)c(=O)oc2c1Cl,inactive
2,O=C1c2ccccc2C(=O)C1c1ccccc1,inactive
3,Nc1cc(Cl)c(NC2=NCCN2)c(Cl)c1,inactive
4,C[C@]12C=CC(=O)C=C1[C@@H](F)C[C@@H]1[C@@H]2[C@@H](O)C[C@@]2(C)[C@H]1CC[C@]2(O)C(=O)CO,inactive
5,CN(C(=O)CN(CCO)CC(=O)N(C)C(C)(C)Cc1ccccc1)C(C)(C)Cc1ccccc1,inactive
6,O=C1OCCN1/N=C/c1ccc([N+](=O)[O-])o1,inactive
7,CCCCCCCCCCCCCCCCCC(=O)OCC(O)CO (stereo not given),inactive
8,C[C@H](O)C(=O)Nc1c(I)c(C(=O)NC(CO)CO)c(I)c(C(=O)NC(CO)CO)c1I,inactive
9,CN=C(NC#N)Nc1ccc(C2=NNC(=O)CC2C)cc1 (stereo not given),inactive
10,COc1cc(C(=S)N2CCOCC2)cc(OC)c1OC,inactive
11,CN1C(CCl)Nc2cc(Cl)c(S(N)(=O)=O)cc2S1(=O)=O (stereo not given),inactive
12,Cc1ccnc(NS(=O)(=O)c2ccc(N)cc2)n1,inactive
13,O=C(COc1ccc(Cl)cc1)N1CCN(Cc2ccc3c(c2)OCO3)CC1,inactive
14,"Cc1c2oc3c(C)ccc(C(=O)N[C@@H]4C(=O)N[C@H](C(C)C)C(=O)N5CCC[C@H]5C(=O)N(C)CC(=O)N(C)[C@@H](C(C)C)C(=O)O[C@@H]4C)c3nc-2c(C(=O)N[C@@H]2C(=O)N[C@H](C(C)C)C(=O)N3CCC[C@H]3C(=O)N(C)CC(=O)N(C)[C@@H](C(C)C)C(=O)O[C@@H]2C)c(N)c1=O (I: T[dV]P[Sar][NMeV] / II: T[dV]P[Sar][NMeV]; ester I:1-I:C, II:1-II:C; linker I:N-II:N via Actinocin(9to1))",inactive
15,NCCc1ccn[nH]1,inactive
16,CCC(=O)c1c(O)cc(O)cc1O,inactive
17,CC(C)N=C(N)/N=C(\N)Nc1ccc(Cl)cc1,inactive
18,CC(C)(C)CC(C)(C)c1ccc(O)c(Cc2ccc(Cl)cc2Cl)c1,inactive
19,COC(=O)C1=C(C)NC(C)=C(C(=O)O[C@@H]2CCCN(Cc3ccccc3)C2)[C@@H]1c1cccc([N+](=O)[O-])c1,inactive
20,CC(C)(CO)[C@@H](O)C(=O)NCCCO,inactive
